Compound activity (PubChem)
The full list was thinned out, with hits kept by preference.
CHX counter – affects cycloheximide protein synthesis inhibition readout, counter-screen; hit rate 12% among 300,000; max response, %; cell reporter, cycloheximide protein synthesis inhibition counterscreen; AID 2314; in the data active = max response mostly above about 13%, no sharp cut-off; inactive = mostly below about 14%; also: read at 38.3 µM for the half of the compounds with a filed dose; 0% is about no effect
Giardia FBPA inh-1 – blocks Giardia fructose-bisphosphate aldolase activity; A8B2U2; purified Giardia FBPA; Potency, µM (series often up to 59.6 µM), inactives show at the highest dose activity, negative = inhibition, most hits filed as inhibitors; hit rate 0.71% among 290,000; also: potency is read from the fitted curve at half-maximal effect; % is scaled to controls: 0 for no effect and ±100 for the full control effect; nearly all actives have a fitted effect of over 55% in size
Target sequence (A8B2U2 whole entry, looked up): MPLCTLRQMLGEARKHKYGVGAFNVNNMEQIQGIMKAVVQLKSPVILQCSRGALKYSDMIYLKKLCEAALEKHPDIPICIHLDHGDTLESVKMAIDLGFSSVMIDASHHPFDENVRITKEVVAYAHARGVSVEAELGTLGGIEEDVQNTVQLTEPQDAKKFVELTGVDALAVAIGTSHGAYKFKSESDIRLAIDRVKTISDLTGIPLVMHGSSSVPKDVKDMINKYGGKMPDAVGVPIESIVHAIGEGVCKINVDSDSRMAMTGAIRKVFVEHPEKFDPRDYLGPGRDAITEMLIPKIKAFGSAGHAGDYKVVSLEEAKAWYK
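Giardia FBPA (40 nM reagent) was preincubated 10 min at RT with compound (up to 57.5 uM final), then substrate plus GAPDH/TPI/NAD/arsenate coupling system with diaphorase/resazurin was added; resorufin fluorescence (525/598 nm) was read after 20 min.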
Shiga inhibitor – blocks Shiga toxin action in Vero cells. AID 2315. Vero cells, Shiga toxin protein synthesis inhibition reporter. hit rate 9.2% among 290,000. inhibition, % at 38.7 µM; in the data active = inhibition mostly above about 28%, no sharp cut-off; inactive = mostly below about 43%; also: 0% is about no effect
RE007 growth inh – less growth of the S. pombe RE007 Vpr strain; S. pombe RE007 Vpr strain, BacTiter-Glo ATP luminescence, 24 h; Potency, µM (titrated, usually from 92.2 µM), inactives show at the highest dose activity change, negative = less growth, most hits filed as inhibitors; hit rate 0.21% among 360,000; AID 651644; active = well fitted falling curve with a large enough effect; inconclusive = small, poorly fitted or top-dose-only effect; inactive = no such curve, though single readings can be large or run the other way; also: potency is read from the fitted curve at half-maximal effect; % is scaled to controls: 0 for no effect and ±100 for the full control effect; nearly all actives have a fitted effect of over 50% in size
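Fission yeast strain RE007, carrying one chromosomally integrated HIV-1 vpr copy, was seeded at OD 0.01 in PMG+AL medium with 23 nL pinned compound. After 24 h at 30 °C and 99% humidity, viability was read by BacTiter-Glo luminescence.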
Tb PYK inh – inhibitors of Trypanosoma brucei pyruvate kinase. Q57TT1. TbPYK enzyme, Kinase-Glo Plus ATP luminescence, 45 min. Potency, µM (series often up to 76.8 µM), for the others: top-dose activity, negative = inhibition, most hits filed as inhibitors. hit rate 0.12% among 410,000. AID 624173; also: potency is read from the fitted curve at half-maximal effect; % is scaled to controls: 0 for no effect and ±100 for the full control effect; nearly all actives have a fitted effect of over 50% in size
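Enzyme and substrate buffer are dispensed first and compound is pin-transferred. ADP at 130 uM final then starts the reaction, which runs 45 min at room temperature. Detection reagent is added for 10 min before luminescence is imaged.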
LmPK inhibitor – blocks Leishmania mexicana pyruvate kinase activity; Q27686; purified LmPK, Kinase-Glo ATP luminescence, 1 h; Potency, µM (top dose mostly 57.5 µM), for inactives: at the highest dose activity change, negative = inhibition, hits mostly inhibitors; hit rate 0.37% among 290,000; also: potency is read from the fitted curve at half-maximal effect; % is scaled to controls: 0 for no effect and ±100 for the full control effect
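Kinase-Glo luminescence read after 1 h RT reaction of 0.1 nM LmPK with 0.5 mM PEP and 0.1 mM ADP. Activity scaled between uninhibited and enzyme-free controls.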
Giardia growth – blocks growth of Giardia lamblia trophozoites | hit rate 5% among 1,500 | shares compounds with Giardia FBPA inh-1 | Giardia lamblia trophozoite growth inhibition | Potency, µM (highest dose often 57.5 µM), for inactives: at the highest dose activity change, negative = inhibition, actives largely listed as inhibitors | AID 2785;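 also: potency is read from the fitted curve at half-maximal effect; trophozoites exposed to compound for 48 h at 37 °C; % is scaled to controls: 0 for no effect and ±100 for the full control effect; nearly all actives have a fitted effect of over 70% in size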
Mammalian tox – counter-screen for Giardia aldolase inhibitors: mammalian cell toxicity; shares compounds with Giardia FBPA inh-1; mammalian cell viability counter-screen, qHTS; Potency, µM (top dose mostly 57.5 µM), for inactives: top-dose viability change, negative = toxicity, actives largely listed as inhibitors; hit rate 4% among 1,500;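 also: Chinese hamster ovary cells used as mammalian cytotoxicity surrogate; viability measured as cellular ATP by luminescence; potency is read from the fitted curve at half-maximal effect; compound exposure lasted 48 h before reading; % is scaled to controls: 0 for no effect and ±100 for the full control effect; nearly all actives have a fitted effect of over 60% in size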
Giardia FBPA inh-2 – confirmation of Giardia fructose-bisphosphate aldolase inhibitors | AID 2787 | Potency, µM (titrated, usually from 57.5 µM), inactives show at the top dose activity change, negative = inhibition, hits mostly inhibitors | shares compounds with Giardia FBPA inh-1 | purified Giardia aldolase enzyme activity, qHTS | hit rate 5% among 1,500; also: potency is read from the fitted curve at half-maximal effect; % is scaled to controls: 0 for no effect and ±100 for the full control effect; nearly all actives have a fitted effect of over 45% in size
Rabbit aldolase – selectivity test for Giardia aldolase inhibitors: rabbit aldolase | Potency, µM (doses to about 57.5 µM), for the others: top-dose activity, negative = inhibition, most hits filed as inhibitors | Rabbit muscle FBPA enzyme inhibition, selectivity counter-screen | hit rate 4% among 1,500 | shares compounds with Giardia FBPA inh-1; also: potency is read from the fitted curve at half-maximal effect; % is scaled to controls: 0 for no effect and ±100 for the full control effect; nearly all actives have a fitted effect of over 60% in size
Target sequence (P00883 whole entry, looked up): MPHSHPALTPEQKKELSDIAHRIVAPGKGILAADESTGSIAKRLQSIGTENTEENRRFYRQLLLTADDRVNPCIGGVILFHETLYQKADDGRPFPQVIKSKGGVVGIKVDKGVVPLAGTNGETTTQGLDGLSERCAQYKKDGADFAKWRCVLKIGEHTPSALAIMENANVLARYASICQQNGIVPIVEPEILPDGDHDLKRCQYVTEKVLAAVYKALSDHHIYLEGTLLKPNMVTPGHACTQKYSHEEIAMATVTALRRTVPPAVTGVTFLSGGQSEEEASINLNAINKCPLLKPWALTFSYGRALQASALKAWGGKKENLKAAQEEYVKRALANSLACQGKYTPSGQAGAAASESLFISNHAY
GAPDH counter – counter-screen for Giardia aldolase inhibitors: GAPDH coupling enzyme; shares compounds with Giardia FBPA inh-1; GAPDH coupling enzyme counterscreen, biochemical, qHTS; Potency, µM (highest dose often 57.5 µM), for the others: top-dose activity change, negative = inhibition, hits mostly inhibitors; hit rate 6% among 1,500; AID 2795; also: potency is read from the fitted curve at half-maximal effect; % is scaled to controls: 0 for no effect and ±100 for the full control effect; nearly all actives have a fitted effect of over 55% in size
Active calls of the source: *; i = inactive; u = inconclusive; x = not tested or not shown; [ ] = another dose, or the depositor's remark. Unless noted, calls follow the shape of the dose curve; as a rule, active = well fitted curve in the direction sought with a large enough effect; inconclusive = small, poorly fitted or top-dose-only effect, or another doubt; inactive = no such curve, though single readings can be large; an effect the other way counts as inactive or inconclusive.

SMILES	CHX counter	Giardia FBPA inh-1	Shiga inhibitor	RE007 growth inh	Tb PYK inh	LmPK inhibitor	Giardia growth	Mammalian tox	Giardia FBPA inh-2	Rabbit aldolase	GAPDH counter
Cc1ccc(Cn2c(C3CCCN3c3nc(C)cs3)nc3cc(C(F)(F)F)ccc32)cc1 (configuration not stated)	-1.7	28.2µM*	9.4	-16.4%	-1.4%	0.9%	12.4%	-9.6%	3.1%	2.2%	11.6%
Cc1ccc(NC(=O)C[n+]2cc(-c3ccc(C)cc3)n3c2CCC3)cc1	-1.9	-4.7%	-4.1	-8.7%	6.0%	4.2%	x	x	x	x	x
O=C(COc1ccccc1)N=C1SC2CS(=O)(=O)CC2N1c1ccccc1 (configuration not stated)	-1.7	-12.1%	-6.0	-4.5%	6.3%	13.7%	x	x	x	x	x
Cc1cc2oc(=O)cc(-c3ccccc3)c2c(C)c1-c1ccc(CO)cc1	5.4	20.9%[89.2 µM]	i	4.6%	0.0%	x	x	x	x	x	x
CCCn1c(=O)c2sccc2n2c(CCCC(=O)N3CCN(c4ccccc4OC)CC3)nnc12	x	x	x	x	-5.8%	x	x	x	x	x	x
Cc1ccc(C2=Nc3ccccc3N(CC(=O)Nc3ccccc3F)C(=O)C2)cc1C	x	x	x	x	2.3%	x	x	x	x	x	x
N#C/C(=C/c1ccco1)C(N)=S	-1.2	15.8µM*	3.0	-15.2%	-0.4%	6.2%	u	6.4%	2.4%	1.8%	5.8%
CN(C)c1ccc(N/C=C/C(=O)C(C)(C)C)cc1	60.4	14.1µM*	148.2*	0.3%	-17.9%	-5.6%	u	-17.4%	-48.6%	u	-21.2%
Cc1ccc(NS(=O)(=O)c2cc(NC(=O)c3ccc4c(c3)NC(=O)CS4)ccc2C)c(C)c1	-3.4	15.8µM*	-6.1	2.9%	u	1.4%	-12.1%	-19.4%	-3.6%	-1.0%	3.4%
COc1ccc(NC(=O)C(=O)c2cn(CC(=O)N3CCOCC3)c3ccccc23)cc1OC	-5.3	x	-2.5	0.4%	-0.9%	-0.3%	x	x	x	x	x
O=C(CSc1nccn1Cc1ccc(Cl)cc1)NC1CCCC1	x	x	x	x	-9.8%	x	x	x	x	x	x
C=CCNc1nc(Cl)nc(NCc2ccco2)n1	-2.4	9.3%	-4.9	3.7%	-1.5%	-0.7%	x	x	x	x	x
OC[C@@H]1OC(O)[C@H](O)[C@H](O)[C@H]1O (some centres not stated)	1.7	5.9%	-13.6	x	x	x	x	x	x	x	x
NCc1c(O)ccc2ccccc12	-0.7	-9.9%	-6.2	x	x	6.2%	-2.0%[38.3 µM]	-9.1%	1.63µM*	u	u
Cc1cccnc1NC(=S)NC(=O)c1cncc(Br)c1	35.2*	9.98µM*	91.4*	0.0%	9.9%	-7.5%	-1.8%[38.3 µM]	-8.4%	0.0%	-6.0%	-1.0%
CCN(CC)S(=O)(=O)c1ccc2c(c1)N(CC(=O)N1CCN(c3ccc(Cl)cc3)CC1)C(=O)CO2	x	x	x	x	-16.2%	x	x	x	x	x	x
COc1cc(C2=NOC(C(=O)N3CCCc4ccccc43)C2)cc(OC)c1OC (configuration not stated)	-4.0	13.0%	1.0	5.5%	-3.4%	1.2%	x	x	x	x	x
CN1CCN(S(=O)(=O)c2ccc(N(C)Cc3c(F)cccc3Cl)nc2)CC1	x	x	x	-5.7%	-4.9%	x	x	x	x	x	x
COc1ccc(-c2nn(-c3ccccc3)cc2C(=O)NC2CCCCC2C)cc1 (configuration not stated)	x	x	x	-0.5%	-3.1%	x	x	x	x	x	x
O=C(c1cccc(F)c1)N1CCN(Cc2cccc(Br)c2)CC1	-2.2	14.1µM*	-3.6	-7.3%	4.3%	-3.9%	4.7%	1.1%	8.7%	6.7%	8.2%
CCC(=O)N1CCc2cc(S(=O)(=O)NCCC(=O)Nc3cccc(SC)c3)ccc21	x	x	x	x	3.0%	x	x	x	x	x	x
CCc1ccc(-c2nc3c(c(SCc4ccc(F)cc4)n2)Cc2c(CO)cnc(C)c2O3)cc1	x	x	x	x	1.1%	x	x	x	x	x	x
COc1ccc(CN2CCN(Cc3c[nH]c4ccccc34)CC2)cc1	5.1	u	18.9	-15.8%	28.1%	-10.9%	-8.7%[38.3 µM]	2.2%	-3.8%	-4.6%	-12.1%
COc1ccc(Br)cc1CN1CCN(Cc2c[nH]c3ccccc23)CC1	-3.7	14.1µM*	13.1	-19.8%	-16.1%	-4.7%	15.8µM*	-16.0%	2.3%	9.2%	5.0%
COc1ccc(CNCc2cc3c(cc2[N+](=O)[O-])OCO3)cc1	13.5	12.6µM*	7.6	1.1%	2.1%	0.8%	u	-3.8%	-14.2%	-6.5%	0.6%
Cc1cc(-c2ccco2)c(C#N)c2nc3ccccc3n12	17.8	1.26µM*	42.8	-19.1%	1.2%	-10.4%	-18.6%[38.3 µM]	-28.7%	u	u	u
CCn1c(O)c(/C=N/n2cnnc2)sc1=S	-2.5	-24.9%	32.9	-7.3%	-9.5%	-14.2%	x	x	x	x	x
O=C(NC(=S)Nc1ccc2oc(=O)ccc2c1)c1cccc(Cl)c1	-2.3	10µM*	-6.3	-0.7%	-0.3%	1.1%	20µM*	10.7%	-1.1%	11.3%	6.1%
